According to the supplement of paper PMC10849652:
The full data set covers some 7,900 targets. This sample favours those with a hit. About 0.6% of all pairs of compound and target were hits. Values without a mark were called inactive.

Tests used:
Experiment in all cases: log2 fold change, soluble protein after heating vs DMSO (PISA); higher = thermal stabilisation; K562 cells, 10 uM, 30 min; active = over 0.2 and 3.5 SD of the protein, either way, in both replicates (recomputed)
[1] = compound: CC1=C(C=C(C=C1)NC(=O)C2=CC(=CC=C2)C(C)(C)C#N)NC3=CC4=C(C=C3)N=CN(C4=O)C
How it was run: (§1)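 K562 cells at 2×10^6 cells/mL were treated for 30 min with 10 μM compound, and aliquots were heated for 3 min over 48°C-58°C before pooling. Extraction used PBS with 0.5% NP-40 at 4°C, and soluble protein was the supernatant after 21,000xg for 90 min, measured by TMTpro 16plex LC-MS/MS with channel sums equalised. Thermal stability values, relative to control samples and from duplicates, are log2 fold changes.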

[2] = compound: CC1=C(C=C(C=C1)NC(=O)C2=CC(=CC=C2)N(C)C)NC(=O)C3=CC=C(C=C3)O
How it was run: as §1

[3] = compound: CC1=CC=C(C=C1)SC2=C3C=C(SC3=CN=C2)C(=O)N
How it was run: as §1

[4] = compound: CC1=NC(=CC=C1)C2=C(N=C(N2)C(C)(C)C)C3=CC4=NC=CN=C4C=C3
How it was run: as §1

[5] = compound: CCCCN(Cc1ccc(C(=O)NO)cc1)C(=O)Nc1ccccc1 [Nexturastat A]
How it was run: as §1

[6] = compound: CCCS(=O)(=O)Nc1ccc(F)c(C(=O)c2c[nH]c3ncc(-c4ccc(Cl)cc4)cc23)c1F [vemurafenib]
How it was run: as §1

[7] = compound: CCCS(=O)(=O)Nc1ccc(F)c(C(=O)c2c[nH]c3ncc(Cl)cc23)c1F
How it was run: as §1

[8] = compound: CCCc1cc(C)[nH]c(=O)c1CNC(=O)c1cc(-c2ccnc(N3CCN(C)CC3)c2)cc2c1cnn2C(C)C
How it was run: as §1

[9] = compound: CCN(CC)Cc1ccc2cc(COC(=O)Nc3ccc(C(=O)NO)cc3)ccc2c1 [givinostat]
How it was run: as §1

[10] = compound: CCN(CCCOc1ccc2c(Nc3cc(CC(=O)Nc4cccc(F)c4)[nH]n3)ncnc2c1)CCOP(=O)(O)O [barasertib]
How it was run: as §1

[11] = compound: CC[C@@H]1C(=O)N(C)c2cnc(Nc3ccc(C(=O)NC4CCN(C)CC4)cc3OC)nc2N1C1CCCC1
How it was run: as §1

[12] = compound: CC[C@@H]1C(=O)N(C)c2cnc(Nc3ccc(C(=O)N[C@H]4CC[C@H](N5CCN(CC6CC6)CC5)CC4)cc3OC)nc2N1C(C)C [volasertib]
How it was run: as §1

[13] = compound: CC[C@H](C)N1C=C(C2=C(C=C(C=C21)C3=CN=C(C=C3)N4CCNCC4)C(=O)NCC5=C(C=C(NC5=O)C)C)C
How it was run: as §1

[14] = compound: CC[C@H](C)[C@@H](C(=O)N[C@@H]([C@@H](C)O)C(=O)N[C@@H](CC(C)C)C(=O)[C@]1(CO1)C)NC(=O)[C@H]([C@@H](C)CC)N(C)C(=O)C [epoxomicin]
How it was run: as §1

[15] = compound: CCn1c(C(=O)N(C2CC2)C2CC2)cc2c3c(ncn3C)c(Nc3cc(C)n(C)n3)nc21
How it was run: as §1

[16] = compound: CN(C)CC(=O)Nc1ccc2[nH]c(=O)c3ccccc3c2c1
How it was run: as §1

[17] = compound: CN(CCOC1=CC=C(C=C1)C[C@H]2C(=O)NC(=O)S2)C3=CC=CC=N3 (racemic) [rosiglitazone]
How it was run: as §1

[18] = compound: CN1C2=C(C3=C1C(=O)N(N=C3)CC4=CC(=CC=C4)N)SC(=C2)S(=O)C
How it was run: as §1

[19] = compound: CCn1cc(-c2ccnc3[nH]c(-c4cccc(CN(C)C)c4)cc23)c(-c2ccc(NC(=O)N(C)C)cc2)n1
How it was run: as §1

[20] = compound: CN1CCC(CNc2ccc3ncc(-c4cccc(OC(F)(F)F)c4)n3n2)CC1
How it was run: as §1

Sequence of UniProt P36897 (P36897 whole entry, looked up): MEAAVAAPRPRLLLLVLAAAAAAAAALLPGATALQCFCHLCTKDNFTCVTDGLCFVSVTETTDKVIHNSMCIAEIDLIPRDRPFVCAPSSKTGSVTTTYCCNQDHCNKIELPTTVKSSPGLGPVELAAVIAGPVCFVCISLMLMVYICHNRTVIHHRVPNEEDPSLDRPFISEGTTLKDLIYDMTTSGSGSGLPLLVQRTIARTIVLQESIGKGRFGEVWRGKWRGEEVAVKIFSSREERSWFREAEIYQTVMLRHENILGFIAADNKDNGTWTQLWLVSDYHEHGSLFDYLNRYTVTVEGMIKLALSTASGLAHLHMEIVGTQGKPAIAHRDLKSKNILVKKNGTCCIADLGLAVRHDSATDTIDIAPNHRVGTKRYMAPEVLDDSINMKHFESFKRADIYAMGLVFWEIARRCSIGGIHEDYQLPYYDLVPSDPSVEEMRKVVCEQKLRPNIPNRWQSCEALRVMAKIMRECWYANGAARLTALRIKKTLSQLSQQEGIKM
Sequence of UniProt Q9NS93 (Q9NS93 whole entry, looked up): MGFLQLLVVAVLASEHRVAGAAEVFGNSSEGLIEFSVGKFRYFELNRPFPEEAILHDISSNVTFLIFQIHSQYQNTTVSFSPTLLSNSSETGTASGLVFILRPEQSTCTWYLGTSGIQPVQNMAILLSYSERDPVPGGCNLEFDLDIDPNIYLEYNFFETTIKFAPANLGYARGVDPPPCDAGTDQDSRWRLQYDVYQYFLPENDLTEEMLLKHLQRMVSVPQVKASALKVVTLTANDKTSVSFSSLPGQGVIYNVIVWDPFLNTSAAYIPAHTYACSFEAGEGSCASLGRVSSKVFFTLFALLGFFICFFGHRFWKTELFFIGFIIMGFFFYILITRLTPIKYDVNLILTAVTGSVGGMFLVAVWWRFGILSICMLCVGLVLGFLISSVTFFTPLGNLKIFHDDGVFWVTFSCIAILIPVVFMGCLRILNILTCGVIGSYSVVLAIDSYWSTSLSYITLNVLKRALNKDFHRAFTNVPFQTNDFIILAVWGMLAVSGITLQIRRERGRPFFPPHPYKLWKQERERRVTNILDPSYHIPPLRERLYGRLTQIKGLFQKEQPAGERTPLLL
Sequence of UniProt Q13596 (Q13596 whole entry, looked up): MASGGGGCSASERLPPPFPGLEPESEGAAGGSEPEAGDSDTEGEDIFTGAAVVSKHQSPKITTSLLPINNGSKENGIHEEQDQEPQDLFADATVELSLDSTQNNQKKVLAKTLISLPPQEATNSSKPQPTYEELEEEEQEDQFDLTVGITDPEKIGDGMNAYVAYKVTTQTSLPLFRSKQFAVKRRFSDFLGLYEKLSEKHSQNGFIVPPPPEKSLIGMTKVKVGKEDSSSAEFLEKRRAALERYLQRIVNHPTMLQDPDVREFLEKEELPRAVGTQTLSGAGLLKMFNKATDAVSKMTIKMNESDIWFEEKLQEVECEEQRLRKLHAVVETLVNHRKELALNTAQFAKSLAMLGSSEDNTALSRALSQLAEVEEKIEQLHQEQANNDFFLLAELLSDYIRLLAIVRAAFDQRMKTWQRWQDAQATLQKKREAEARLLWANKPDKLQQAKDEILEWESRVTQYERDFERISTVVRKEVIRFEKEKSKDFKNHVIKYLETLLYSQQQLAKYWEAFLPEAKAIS
Sequence of UniProt Q96BZ9 (Q96BZ9 whole entry, looked up): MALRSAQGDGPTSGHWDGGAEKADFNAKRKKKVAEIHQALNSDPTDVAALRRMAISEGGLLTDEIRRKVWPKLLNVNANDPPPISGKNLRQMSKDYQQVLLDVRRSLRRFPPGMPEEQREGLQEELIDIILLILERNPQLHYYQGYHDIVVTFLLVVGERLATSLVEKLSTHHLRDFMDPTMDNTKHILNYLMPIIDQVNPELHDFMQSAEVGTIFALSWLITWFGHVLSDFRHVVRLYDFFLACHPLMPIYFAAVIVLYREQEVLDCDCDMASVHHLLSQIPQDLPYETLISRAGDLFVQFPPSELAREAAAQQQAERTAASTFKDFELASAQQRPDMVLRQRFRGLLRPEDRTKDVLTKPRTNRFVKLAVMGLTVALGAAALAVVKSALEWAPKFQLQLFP
Sequence of UniProt Q14849 (Q14849 whole entry, looked up): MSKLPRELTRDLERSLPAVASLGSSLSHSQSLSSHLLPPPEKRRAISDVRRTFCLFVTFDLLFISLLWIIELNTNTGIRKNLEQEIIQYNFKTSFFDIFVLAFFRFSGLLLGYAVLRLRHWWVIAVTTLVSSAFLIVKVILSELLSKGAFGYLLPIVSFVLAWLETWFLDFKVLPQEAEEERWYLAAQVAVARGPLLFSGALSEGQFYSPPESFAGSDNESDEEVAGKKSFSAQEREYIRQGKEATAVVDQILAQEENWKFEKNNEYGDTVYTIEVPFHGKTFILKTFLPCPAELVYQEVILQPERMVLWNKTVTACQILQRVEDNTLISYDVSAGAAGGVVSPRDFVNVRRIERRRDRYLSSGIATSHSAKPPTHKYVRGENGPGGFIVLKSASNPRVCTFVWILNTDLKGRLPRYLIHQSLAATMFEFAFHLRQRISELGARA
Sequence of UniProt Q9BYN0 (Q9BYN0 whole entry, looked up): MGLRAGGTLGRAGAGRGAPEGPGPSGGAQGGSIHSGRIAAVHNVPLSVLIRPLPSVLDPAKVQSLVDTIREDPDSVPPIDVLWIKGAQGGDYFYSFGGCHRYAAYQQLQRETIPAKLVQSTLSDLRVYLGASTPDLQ
Sequence of UniProt O94901 (O94901 whole entry, looked up): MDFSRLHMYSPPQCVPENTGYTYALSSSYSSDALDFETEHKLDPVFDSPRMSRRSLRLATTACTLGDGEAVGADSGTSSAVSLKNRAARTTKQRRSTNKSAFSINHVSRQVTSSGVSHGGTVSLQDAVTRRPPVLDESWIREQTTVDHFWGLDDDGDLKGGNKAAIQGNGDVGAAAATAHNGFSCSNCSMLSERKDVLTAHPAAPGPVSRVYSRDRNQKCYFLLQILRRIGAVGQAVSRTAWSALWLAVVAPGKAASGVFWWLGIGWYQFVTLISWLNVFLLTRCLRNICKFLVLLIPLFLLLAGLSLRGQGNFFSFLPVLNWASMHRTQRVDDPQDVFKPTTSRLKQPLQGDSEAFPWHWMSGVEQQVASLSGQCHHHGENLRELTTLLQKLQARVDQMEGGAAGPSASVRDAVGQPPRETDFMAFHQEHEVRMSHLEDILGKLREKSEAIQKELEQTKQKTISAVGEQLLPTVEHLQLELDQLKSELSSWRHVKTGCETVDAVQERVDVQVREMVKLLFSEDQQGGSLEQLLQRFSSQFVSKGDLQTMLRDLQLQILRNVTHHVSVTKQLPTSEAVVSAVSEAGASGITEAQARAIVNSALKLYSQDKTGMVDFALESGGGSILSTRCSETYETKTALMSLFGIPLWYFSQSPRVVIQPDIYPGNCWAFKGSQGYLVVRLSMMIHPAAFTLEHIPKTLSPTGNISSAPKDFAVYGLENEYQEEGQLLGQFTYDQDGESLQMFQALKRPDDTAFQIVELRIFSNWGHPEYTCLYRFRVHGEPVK
Sequence of UniProt Q6XR72 (Q6XR72 whole entry, looked up): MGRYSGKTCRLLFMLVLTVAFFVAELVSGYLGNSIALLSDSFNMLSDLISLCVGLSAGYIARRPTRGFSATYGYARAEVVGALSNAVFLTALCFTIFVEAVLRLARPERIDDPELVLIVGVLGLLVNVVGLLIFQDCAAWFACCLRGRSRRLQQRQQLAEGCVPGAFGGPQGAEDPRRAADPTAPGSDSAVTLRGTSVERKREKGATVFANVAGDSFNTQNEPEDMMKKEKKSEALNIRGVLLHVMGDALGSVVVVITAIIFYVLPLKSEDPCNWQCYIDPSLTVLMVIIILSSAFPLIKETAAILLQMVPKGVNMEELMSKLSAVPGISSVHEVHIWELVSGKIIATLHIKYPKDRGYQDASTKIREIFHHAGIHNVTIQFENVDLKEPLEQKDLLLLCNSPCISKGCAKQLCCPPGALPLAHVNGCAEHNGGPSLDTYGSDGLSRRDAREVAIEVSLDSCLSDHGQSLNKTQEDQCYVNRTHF
Sequence of UniProt Q8N357 (Q8N357 whole entry, looked up): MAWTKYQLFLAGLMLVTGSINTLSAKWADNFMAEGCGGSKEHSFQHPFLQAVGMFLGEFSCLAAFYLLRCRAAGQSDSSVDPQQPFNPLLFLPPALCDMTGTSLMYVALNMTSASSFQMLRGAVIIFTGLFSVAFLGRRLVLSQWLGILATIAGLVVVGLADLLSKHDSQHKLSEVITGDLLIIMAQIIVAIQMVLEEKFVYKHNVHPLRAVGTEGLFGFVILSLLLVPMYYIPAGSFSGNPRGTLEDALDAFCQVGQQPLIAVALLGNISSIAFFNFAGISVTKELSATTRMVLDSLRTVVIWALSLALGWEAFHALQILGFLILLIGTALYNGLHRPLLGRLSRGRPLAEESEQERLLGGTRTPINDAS
Sequence of UniProt Q9BZD2 (Q9BZD2 whole entry, looked up): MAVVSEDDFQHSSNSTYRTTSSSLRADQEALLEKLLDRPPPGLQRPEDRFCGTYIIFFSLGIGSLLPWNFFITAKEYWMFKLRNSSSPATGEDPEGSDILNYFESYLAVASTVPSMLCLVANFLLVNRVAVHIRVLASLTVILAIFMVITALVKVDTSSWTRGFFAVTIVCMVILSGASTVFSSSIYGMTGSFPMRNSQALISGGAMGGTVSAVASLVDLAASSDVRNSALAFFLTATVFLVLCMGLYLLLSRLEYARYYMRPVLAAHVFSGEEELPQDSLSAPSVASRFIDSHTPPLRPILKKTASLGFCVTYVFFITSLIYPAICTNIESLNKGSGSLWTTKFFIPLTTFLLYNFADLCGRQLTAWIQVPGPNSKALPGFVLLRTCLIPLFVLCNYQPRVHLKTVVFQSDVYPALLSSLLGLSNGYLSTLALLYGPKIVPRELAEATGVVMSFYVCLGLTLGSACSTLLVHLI
Sequence of UniProt Q9Y5J6 (Q9Y5J6 whole entry, looked up): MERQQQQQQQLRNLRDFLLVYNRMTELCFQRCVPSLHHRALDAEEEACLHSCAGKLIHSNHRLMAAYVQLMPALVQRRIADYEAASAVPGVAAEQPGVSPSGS
Sequence of UniProt Q8N5G0 (Q8N5G0 whole entry, looked up): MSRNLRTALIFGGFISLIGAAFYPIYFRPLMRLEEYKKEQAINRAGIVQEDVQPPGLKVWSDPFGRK

| Target | log2 fold change [1] | log2 fold change [2] | log2 fold change [3] | log2 fold change [4] | log2 fold change [5] | log2 fold change [6] | log2 fold change [7] | log2 fold change [8] | log2 fold change [9] | log2 fold change [10] | log2 fold change [11] | log2 fold change [12] | log2 fold change [13] | log2 fold change [14] | log2 fold change [15] | log2 fold change [16] | log2 fold change [17] | log2 fold change [18] | log2 fold change [19] | log2 fold change [20] |
| --- | --- | --- | --- | --- | --- | --- | --- | --- | --- | --- | --- | --- | --- | --- | --- | --- | --- | --- | --- | --- |
| TMBIM6 isoform 2 (UniProt P55061) | -0.05 | 0.045 | 0.04 | -0.016 | -0.005 | -0.121 | 0.048 | 0.619 | 0.072 | 0.019 | -0.075 | -0.061 | -0.041 | 0.25 | -0.055 | 0.066 | -0.046 | -0.007 |  |  |
| SLC29A3 (UniProt Q9BZD2) | 0.005 | -0.023 | 0.089 | 0 | 0.124 | -0.097 | -0.128 | 0.017 | 0.005 | -0.016 | 0.171 | 0.007 | 0.05 | -0.048 | 0.047 | 0.002 | -0.049 | -0.161 |  |  |
| TBK1 (UniProt Q9UHD2) | -0.018 | -0.03 | 0.019 | -0.007 | 0.163 | -0.012 | 0.089 | 0.083 | 0.065 | 0.028 | -0.093 | -0.232 | 0.055 | 0.019 | 0.002 | -0.033 | 0.076 | 0.172 | 0.023 | -0.152 |
| SMIM20 isoform 2 (UniProt Q8N5G0) | 0.01 | 0.008 | -0.052 |  | 0.006 | 0.148 | -0.059 | -0.024 | -0.102 | -0.026 | 0.069 | 0.048 | -0.033 | 0.483 (active) | 0.038 | 0.007 | 0.036 | 0.051 | -0.065 | 0.002 |
| SUN1 isoform 9 (UniProt O94901) | -0.164 | 0.047 | 0.029 | 0.04 | 0.11 | -0.21 | -0.005 | 0.037 | 0.078 |  | 0.13 | 0.018 | -0.065 | -0.021 | 0.027 | 0.002 |  | 0.037 | 0.135 | -0.111 |
| SLC35F6 (UniProt Q8N357) | -0.041 | -0.166 | 0.001 |  | -0.065 | -0.168 | -0.055 | -0.066 | 0.129 | 0.045 | -0.099 | -0.053 | 0.087 | 0.021 | 0.11 | 0.034 | 0.047 | -0.029 |  |  |
| SRXN1 (UniProt Q9BYN0) | -0.149 | 0.01 | 0.04 | 0.089 | -0.036 | 0.142 | 0.017 | -0.027 |  | 0.012 | -0.031 | -0.083 | 0.027 | 0.069 |  | 0.046 | 0.124 |  | 0.159 | -0.199 |
| SNX1 (UniProt Q13596) | -0.014 | -0.001 | -0.001 | 0.042 | -0.025 | 0.002 | 0.083 | -0.014 | 0.054 | 0.037 | -0.135 | -0.113 | 0.096 | 0.037 | -0.096 | 0.003 | 0.079 | -0.029 | -0.107 | -0.605 (active) |
| SLC30A10 (UniProt Q6XR72) | 0.028 | -0.102 | 0.131 | 0.001 | -0.545 (active) | -0.031 | -0.073 | -0.086 | -0.002 | -0.025 | 0 | -0.052 | -0.052 | 0.045 | 0.023 | -0.028 | 0.039 | -0.087 | -0.244 | 0.044 |
| SLC25A39 (UniProt Q9BZJ4) | -0.029 | 0.011 | 0.207 | 0.129 | -0.037 | -0.019 | -0.048 | -0.133 | -0.092 | 0.088 | 0.029 | -0.06 | 0.087 | 0.081 | 0.096 | 0.06 | -0.03 | 0.012 | -0.12 | -0.82 (active) |
| TELO2 (UniProt Q9Y4R8) | 0.04 | -0.026 | 0.028 | -0.057 | 0.143 | 0.12 | 0.089 | 0.014 | 0.084 | 0.05 | -0.083 | -0.359 (active) | -0.017 | -0.093 | -0.031 | 0.123 | 0.036 | 0.154 | 0.005 | -0.052 |
| TGFBR1 isoform 2 (UniProt P36897) | -0.112 | 0.023 | -0.058 |  | 0.038 | 0.044 | 0.028 | -0.062 | 0.07 | -0.028 | -0.041 | -0.179 | -0.022 | 0.033 | -0.049 | -0.028 | 0.122 | 0.021 | -0.023 | 0.076 |
| STARD3 (UniProt Q14849) | 0.103 | 0.075 | -0.027 | 0.036 | -0.048 | 0.052 | -0.059 | 0 | 0.011 | 0.016 |  | 0.115 | 0.091 | -0.019 | 0.053 | -0.037 | 0.024 | -0.064 | 0.039 | -0.386 (active) |
| TBC1D20 isoform 3 (UniProt Q96BZ9) | -0.048 | 0.04 | 0.128 | 0.037 | 0 | 0.083 | 0.166 | -0.14 | 0.076 | 0.034 | 0.273 | -0.153 | 0.07 | 0.068 | -0.111 | 0.04 | -0.03 |  | 0.028 | 0.046 |
| TM7SF3 (UniProt Q9NS93) | -0.033 | -0.054 | 0.005 | 0.017 |  |  | -0.019 | -0.027 | 0.06 | 0.045 | -0.136 | -0.178 | -0.074 |  | -0.006 |  | -0.022 | 0.025 |  |  |
| SLC35A1 (UniProt P78382) | -0.027 | 0 | -0.045 | 0.06 | -0.037 | 0.382 (active) | 0 | -0.07 | -0.024 | -0.05 | 0.148 | 0.118 | -0.034 | 0.018 | -0.002 | -0.056 | -0.013 | -0.191 |  |  |
| TIMM10B (UniProt Q9Y5J6) | -0.053 | -0.075 | 0.018 |  | -0.05 | 0.073 | -0.077 | -0.057 | 0.061 | 0.067 | 0.033 | -0.011 | -0.064 | 0.274 | 0.115 | -0.12 | -0.041 | 0.063 | -0.033 | 0.131 |
